Among the data in PubChem BioAssay (NCI) are growth inhibition values, retold here.

The panel holds about 79,000 compounds, 15% with a hit somewhere; the sample as a whole holds those more often. Unmarked numbers belong to inactive results. Activity calls are given as the source filed them. Rule as the data show it: active = growth inhibition above about 70%; inactive = the rest.

Assay [1] in a line: NCI Yeast Anticancer Drug Screen. Data for the rad50 strain (AID 155).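 Also: 0% = growth of vehicle-only cultures of the same strain.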 As to conditions: S. cerevisiae rad50 strain growth inhibition, stronger effect = higher value. The method, boiled down:
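Compounds were tested on a yeast strain with an engineered DNA damage repair alteration; the reported value is growth inhibition normalised to vehicle treatment.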

Assay [2] can be described thus: NCI Yeast Anticancer Drug Screen. Data for the mec2-1 strain (AID 157). The note with it: S. cerevisiae mec2-1 strain, stronger effect = higher value. The method, boiled down: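 Growth inhibition is read against vehicle-treated controls after compound exposure of the mec2-1 yeast strain, which is defective in DNA damage repair or cell cycle control.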
Assay [3] can be described thus: NCI Yeast Anticancer Drug Screen. Data for the sgs1 mgt1 strain (AID 161).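 Also: 0% = growth of cultures given vehicle only.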 The note with it: S. cerevisiae sgs1 mgt1 strain, stronger effect = higher value. The method, boiled down:
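Percent growth inhibition was derived by comparing compound-exposed mutant yeast with vehicle-exposed cultures. The strain carries alterations in DNA damage repair.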

Assay [4] is described as follows: NCI Yeast Anticancer Drug Screen. Data for the cln2 rad14 strain (AID 165).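 Also: 0% = growth equal to vehicle treated cultures.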 The note with it: S. cerevisiae cln2 rad14 strain, stronger effect = higher value. The method, boiled down:
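Growth inhibition, relative to vehicle-treated controls, is the read-out. The test organism is a yeast strain with defined genetic alterations, cln2 rad14.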

Assay [5] in a line: NCI Yeast Anticancer Drug Screen. Data for the bub3 strain (AID 167). The note with it: S. cerevisiae bub3 mutant strain, stronger effect = higher value. The essentials: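 Growth of a checkpoint-deficient yeast mutant is measured after compound exposure. Values represent inhibition relative to vehicle.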
The nature of assay [6]: NCI Yeast Anticancer Drug Screen. Data for the mlh1 rad18 strain (AID 175). The note with it: S. cerevisiae mlh1 rad18 strain growth inhibition, stronger effect = higher value. The method, boiled down: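 Cells of a genetically altered yeast strain, deficient in DNA damage repair, were treated with compound. Their growth was then compared with that of vehicle-treated cultures to give inhibition.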

Where [7] appears, read: at 5.0 µM (retest, dose inferred, filed as 0.5).
Where [8] appears, read: at 50.0 µM (retest, dose inferred, filed as 5.0).

With `ClC1(Cl)c2ccccc2-c2ccccc21`, the growth inhibition is -147% in assay [1] (setting [7]); -36% in assay [1] (setting [8]); 7.55% in assay [1] (at 50.0 µM); -51% in assay [2] (setting [7]); -40% in assay [2] (setting [8]); -4.1% in assay [2] (at 50.0 µM). The growth inhibition was -59% in assay [3] (setting [7]); -49% in assay [3] (setting [8]); -7.05% in assay [3] (at 50.0 µM); -55% in assay [4] (setting [7]); -54% in assay [4] (setting [8]); 43.4% in assay [4] (at 50.0 µM). Moreover, the growth inhibition was -67% in assay [5] (setting [7]); -55% in assay [5] (setting [8]); -21% in assay [5] (at 50.0 µM); -115% in assay [6] (setting [7]); -79% in assay [6] (setting [8]); -2.85% in assay [6] (at 50.0 µM).

`CCCCCCCCCCCCOc1c(Cl)cc(Cl)c(Cl)c1Cc1c(O)c(Cl)cc(Cl)c1Cl`: the growth inhibition in assay [1] (setting [7]) was 1%; in assay [1] (setting [8]), 86% (active); in assay [1] (at 50.0 µM), 97.5% (active); in assay [2] (setting [7]) it was 0%; in assay [2] (setting [8]), 92% (active); in assay [2] (at 50.0 µM), 98.5% (active). The growth inhibition in assay [3] (setting [7]) was 2%; in assay [3] (setting [8]), 72% (active); in assay [3] (at 50.0 µM), 98.3% (active); in assay [4] (setting [7]), -2%; in assay [4] (setting [8]), 87% (active); in assay [4] (at 50.0 µM) it was 97.2% (active). Also, the growth inhibition is 0% in assay [5] (setting [7]); 89% (active) in assay [5] (setting [8]); 96.4% (active) in assay [5] (at 50.0 µM); 2% in assay [6] (setting [7]); 87% (active) in assay [6] (setting [8]); 97.7% (active) in assay [6] (at 50.0 µM).

For the compound `Cn1c2c(c3ccccc31)CCN(CCCN1CCN(c3ccccc3)CC1)C2=O`, the growth inhibition in assay [1] (setting [7]) is 49%; in assay [1] (setting [8]) it was 49%; in assay [1] (at 50.0 µM), 90.1% (active); in assay [2] (setting [7]) it was 43%; in assay [2] (setting [8]) it was 43%; in assay [2] (at 50.0 µM), 89.2% (active). Also, the growth inhibition is 58% in assay [3] (setting [7]); 58% in assay [3] (setting [8]); 90.4% (active) in assay [3] (at 50.0 µM); 38% in assay [4] (setting [7]); 38% in assay [4] (setting [8]); 91.5% (active) in assay [4] (at 50.0 µM). The growth inhibition in assay [5] (setting [7]) is 51%; in assay [5] (setting [8]), 51%; in assay [5] (at 50.0 µM), 91.3% (active); in assay [6] (setting [7]) it was 41%; in assay [6] (setting [8]), 41%; in assay [6] (at 50.0 µM) it was 84.7% (active).

Turning to `CC(C)=CCC/C(C)=C/CC/C(C)=C/CC/C=C(\C)CC/C=C(\C)CCC[N+](C)(C)[O-]`, the growth inhibition in assay [1] (setting [7]) is 14%; in assay [1] (setting [8]), 90% (active); in assay [1] (at 50.0 µM) it was 98.9% (active); in assay [2] (setting [7]), 17%; in assay [2] (setting [8]) it was 91% (active); in assay [2] (at 50.0 µM), 99.4% (active). Further, the growth inhibition was 46% in assay [3] (setting [7]); 94% (active) in assay [3] (setting [8]); 99.2% (active) in assay [3] (at 50.0 µM); 5% in assay [4] (setting [7]); 59% in assay [4] (setting [8]); 98.4% (active) in assay [4] (at 50.0 µM). For the same compound, the growth inhibition was 16% in assay [5] (setting [7]); 95% (active) in assay [5] (setting [8]); 98.8% (active) in assay [5] (at 50.0 µM); 13% in assay [6] (setting [7]); 73% (active) in assay [6] (setting [8]); 99.1% (active) in assay [6] (at 50.0 µM).

Consider `OC(Cc1ccc2ccccc2c1)CN1CCC(c2ccccc2)CC1` (configuration not stated), for which the growth inhibition was 56% in assay [1] (setting [7]); 84% (active) in assay [1] (setting [8]); 89.3% (active) in assay [1] (at 50.0 µM); 37% in assay [2] (setting [7]); 80% (active) in assay [2] (setting [8]); 83.5% (active) in assay [2] (at 50.0 µM). For the same compound, the growth inhibition was 24% in assay [3] (setting [7]); 76% (active) in assay [3] (setting [8]); 91.2% (active) in assay [3] (at 50.0 µM); 70% (active) in assay [4] (setting [7]); 88% (active) in assay [4] (setting [8]); 90.1% (active) in assay [4] (at 50.0 µM). Moreover, the growth inhibition in assay [5] (setting [7]) was 67%; in assay [5] (setting [8]) it was 96% (active); in assay [5] (at 50.0 µM), 91.6% (active); in assay [6] (setting [7]) it was 81% (active); in assay [6] (setting [8]), 94% (active); in assay [6] (at 50.0 µM) it was 90.5% (active).

As to `CCOCCOC(=O)C(C)O` (configuration not stated), the growth inhibition in assay [1] (setting [7]) is 9%; in assay [1] (setting [8]) it was -1%; in assay [1] (at 50.0 µM), 9.25%; in assay [2] (setting [7]), -1%; in assay [2] (setting [8]) it was -3%; in assay [2] (at 50.0 µM) it was 27.1%. Moreover, the growth inhibition in assay [3] (setting [7]) was -2%; in assay [3] (setting [8]), 3%; in assay [3] (at 50.0 µM), -3.1%; in assay [4] (setting [7]), 5%; in assay [4] (setting [8]), 2%; in assay [4] (at 50.0 µM) it was 45.3%. Also, the growth inhibition was 6% in assay [5] (setting [7]); 14% in assay [5] (setting [8]); 9.25% in assay [5] (at 50.0 µM); 7% in assay [6] (setting [7]); -2% in assay [6] (setting [8]); -7.1% in assay [6] (at 50.0 µM).

Turning to `CC(Br)C(=O)c1ccc(OCc2ccccc2)cc1` (configuration not stated), the growth inhibition in assay [1] (setting [7]) was 15%; in assay [1] (setting [8]), 84% (active); in assay [1] (at 50.0 µM), 90.7% (active); in assay [2] (setting [7]), 14%; in assay [2] (setting [8]) it was 99% (active); in assay [2] (at 50.0 µM), 94.2% (active). The growth inhibition in assay [3] (setting [7]) was 8%; in assay [3] (setting [8]), 75% (active); in assay [3] (at 50.0 µM), 89.9% (active); in assay [4] (setting [7]) it was 22%; in assay [4] (setting [8]), 78% (active); in assay [4] (at 50.0 µM), 92.3% (active). The growth inhibition in assay [5] (setting [7]) is 6%; in assay [5] (setting [8]) it was 99% (active); in assay [5] (at 50.0 µM) it was 90% (active); in assay [6] (setting [7]), 13%; in assay [6] (setting [8]), 94% (active); in assay [6] (at 50.0 µM), 77.9% (active).

As for `CCOCCC(=O)N1c2ccccc2CC1c1c[nH]c2ccccc12` (configuration not stated), the growth inhibition in assay [1] (setting [7]) is -6%; in assay [1] (setting [8]) it was 36%; in assay [1] (at 50.0 µM), 74.3% (active); in assay [2] (setting [7]), -9%; in assay [2] (setting [8]), 32%; in assay [2] (at 50.0 µM), 4.65%. The growth inhibition is -8% in assay [3] (setting [7]); 59% in assay [3] (setting [8]); 51.6% in assay [3] (at 50.0 µM); -57% in assay [4] (setting [7]); 36% in assay [4] (setting [8]); 8.45% in assay [4] (at 50.0 µM). In addition, the growth inhibition in assay [5] (setting [7]) was -8%; in assay [5] (setting [8]), 48%; in assay [5] (at 50.0 µM), 0.45%; in assay [6] (setting [7]), -4%; in assay [6] (setting [8]) it was 34%; in assay [6] (at 50.0 µM), 67.1%.

Turning to `Cc1nc(N)sc1N=Nc1ccc(Cl)cc1`, the growth inhibition in assay [1] (setting [7]) was -16%; in assay [1] (setting [8]) it was 55%; in assay [1] (at 50.0 µM) it was 78% (active); in assay [2] (setting [7]), 7%; in assay [2] (setting [8]), 62%; in assay [2] (at 50.0 µM), 50%. Besides, the growth inhibition in assay [3] (setting [7]) was -5%; in assay [3] (setting [8]), 62%; in assay [3] (at 50.0 µM) it was 57.2%; in assay [4] (setting [7]) it was 5%; in assay [4] (setting [8]), 24%; in assay [4] (at 50.0 µM) it was 66.7%. Further, the growth inhibition is 10% in assay [5] (setting [7]); 52% in assay [5] (setting [8]); 81.8% (active) in assay [5] (at 50.0 µM); 21% in assay [6] (setting [7]); 77% (active) in assay [6] (setting [8]); 84.5% (active) in assay [6] (at 50.0 µM).
